{"source": "the antibiotic and cytotoxicity screens of Wong et al. (2023)", "note": "Hit rate of the full screen: of about 39,000 compounds, about 3,300 (8.5%) were called active. Shown is part of a subset that was picked to be rich in actives.", "data": [{"system": "HepG2", "assay": "cytotoxicity call (relative viability < 0.9)", "settings": "10 µM", "values": [{"molecule": "C[C@@H]1CCCCO[C@H](CN(C)Cc2ccc(C(F)(F)F)cc2)[C@@H](C)CN([C@@H](C)CO)C(=O)c2cc(NC(=O)c3ccncc3)ccc2O1", "cytotoxicity call": "inactive"}, {"molecule": "Nc1nc(F)nc2c1ncn2[C@@H]1O[C@H](COP(=O)(O)O)[C@@H](O)[C@@H]1O", "cytotoxicity call": "inactive"}, {"molecule": "C[C@H]1CN([C@@H](C)CO)C(=O)c2cc(NC(=O)NC3CCCCC3)ccc2O[C@H]1CN(C)Cc1ccc(-c2ccccc2)cc1", "cytotoxicity call": "inactive"}, {"molecule": "O=C(C[C@@H]1C/C=C/C[C@H](Cc2ccccc2)C(=O)N[C@H](c2ccccc2)COC1=O)NCc1ccc(Cl)cc1", "cytotoxicity call": "active"}, {"molecule": "C[C@@H]1CCCCO[C@H](CN(C)C(=O)Cc2ccccc2)[C@@H](C)CN([C@H](C)CO)C(=O)c2cc(NS(=O)(=O)c3ccc(Cl)cc3)ccc2O1", "cytotoxicity call": "inactive"}, {"molecule": "C[C@@H]1CN([C@@H](C)CO)C(=O)c2cc(NC(=O)Cc3cn(C)c4ccccc34)ccc2O[C@@H]1CN(C)S(C)(=O)=O", "cytotoxicity call": "inactive"}, {"molecule": "C[C@@H]1CN([C@H](C)CO)C(=O)c2cc(NS(=O)(=O)c3ccc(Cl)cc3)ccc2O[C@@H](C)CCCCO[C@H]1CN(C)C(=O)Nc1ccc(F)cc1", "cytotoxicity call": "active"}, {"molecule": "C[C@@H]1CN([C@@H](C)CO)C(=O)Cc2cc(NC(=O)C3CCCCC3)ccc2O[C@H]1CN(C)Cc1ccc(Cl)c(Cl)c1", "cytotoxicity call": "inactive"}, {"molecule": "CC(C)NC(=O)N[C@@H]1C=C[C@@H](CC(=O)NCCCN(C)C)O[C@@H]1CO", "cytotoxicity call": "inactive"}, {"molecule": "C[C@H](CO)N1C[C@H](C)[C@H](CN(C)S(=O)(=O)c2ccccc2)Oc2c(NS(C)(=O)=O)cccc2C1=O", "cytotoxicity call": "inactive"}, {"molecule": "CN1C(=O)c2cc(NC(=O)c3ccc(C(F)(F)F)cc3)ccc2OC[C@@H]2O[C@H](CC(=O)NC3Cc4ccccc4C3)CC[C@H]21", "cytotoxicity call": "inactive"}, {"molecule": "CN(C)CCCNC(=O)C[C@@H]1CC[C@@H]2[C@H](COC[C@H](O)CN2S(=O)(=O)c2ccccc2)O1", "cytotoxicity call": "inactive"}, {"molecule": "C[C@@H]1CCCCO[C@H](CN(C)Cc2ccc3c(c2)OCO3)[C@H](C)CN([C@H](C)CO)C(=O)c2cc(NS(=O)(=O)c3ccc(Cl)cc3)ccc2O1", "cytotoxicity call": "inactive"}, {"molecule": "C[C@@H]1CN([C@@H](C)CO)C(=O)Cc2cc(NC(=O)CCC(F)(F)F)ccc2O[C@@H]1CN(C)Cc1ccc(Cl)c(Cl)c1", "cytotoxicity call": "active"}, {"molecule": "CCOC(=O)/C(C#N)=C1/C=CN(C)C=N1", "cytotoxicity call": "active"}, {"molecule": "C[C@@H]1CN([C@H](C)CO)C(=O)c2cc(NC(=O)Nc3ccccc3)ccc2O[C@@H]1CN(C)S(=O)(=O)c1cn(C)cn1", "cytotoxicity call": "inactive"}]}]}
